Consider ten sequences from paper PMC8384837, “Expanding the binding specificity for RNA recognition by a PUF domain”.

Substitutions are numbered along the chain they refer to.

Experiment in all cases: yeast three-hybrid, YBZ-1, SC-Leu-His + 0.5 mM 3-AT, 4 days
What all share (conditions): tags: N-Gal4 AD-HA kept; label: inside an RPR1-promoter hybrid RNA with tandem MS2 sites; ssRNA

One experiment has as its target PUM1 PUF domain R8-FFR (Homo sapiens, UniProt Q14671 828-1176, N1122F;Y1123F;Q1126R). Summed up: (§1)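 Pumilio-1 PUF domain libraries, randomized (NNK) at the three base-contacting residues of each repeat, were co-expressed with matching RNA elements from a centromeric plasmid in strain YBZ-1 (LexA–MS2 coat fusion, HIS3 reporter). Transformants were plated on SC-Leu (input) and SC-Leu-His + 0.5 mM 3-AT (selection) for four days, and repeat regions were PCR-amplified and Illumina-sequenced. The interaction score is the log2 change in variant frequency from input to selection, with pseudocount 1 where absent.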

The target in the next experiment is T1, PUM1 PUF domain R6-AYR (Homo sapiens, UniProt Q14671 828-1176, N1043A;Q1047R).
T1 sequence: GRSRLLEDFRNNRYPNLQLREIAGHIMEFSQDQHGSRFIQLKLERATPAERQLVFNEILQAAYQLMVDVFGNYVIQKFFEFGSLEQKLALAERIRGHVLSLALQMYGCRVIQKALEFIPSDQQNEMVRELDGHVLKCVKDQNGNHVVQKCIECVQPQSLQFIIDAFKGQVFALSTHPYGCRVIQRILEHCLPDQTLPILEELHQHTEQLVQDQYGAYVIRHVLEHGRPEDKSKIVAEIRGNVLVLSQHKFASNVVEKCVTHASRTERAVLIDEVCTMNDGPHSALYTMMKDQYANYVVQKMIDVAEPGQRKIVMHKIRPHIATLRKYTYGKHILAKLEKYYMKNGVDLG
The gist of the method:
as §1

The next experiment concerns the target PUM1 PUF domain R8-SYP (Homo sapiens, UniProt Q14671 828-1176, N1122S;Q1126P). The gist of the method:
as §1

For the next experiment, the target named is T2, PUM1 PUF domain R6-FYL (Homo sapiens, UniProt Q14671 828-1176, N1043F;Q1047L).
T2 sequence: T1 sequence with A216F, R220L
Summed up:
as §1

The next experiment concerns the target PUM1 PUF domain R8-LFR (Homo sapiens, UniProt Q14671 828-1176, N1122L;Y1123F;Q1126R). The gist of the method: as §1
For the next experiment, the target named is T3, PUM1 PUF domain R6-IYC (Homo sapiens, UniProt Q14671 828-1176, N1043I;Q1047C).
T3 sequence: T1 sequence with A216I, R220C
The gist of the method:
as §1

The target in another experiment is PUM1 PUF domain R4-RVY (Homo sapiens, UniProt Q14671 828-1176, N971R;H972V;Q975Y). The gist of the method:
as §1

In another experiment the target is PUM1 PUF domain R8-RWA (Homo sapiens, UniProt Q14671 828-1176, N1122R;Y1123W;Q1126A). The gist of the method: as §1
The next experiment addresses PUM1 PUF domain R5-FRN (Homo sapiens, UniProt Q14671 828-1176, C1007F;Q1011N). The gist of the method: as §1
Another experiment has as its target PUM1 PUF domain R3-APS (Homo sapiens, UniProt Q14671 828-1176, C935A;R936P;Q939S). The gist of the method: as §1
Another experiment has as its target PUM1 PUF domain R8-KYR (Homo sapiens, UniProt Q14671 828-1176, N1122K;Q1126R). The gist of the method:
as §1

The target of the next experiment is PUM1 PUF domain R5-GTE (Homo sapiens, UniProt Q14671 828-1176, C1007G;R1008T;Q1011E). The gist of the method: as §1
The target in a further experiment is PUM1 PUF domain R5-RYL (Homo sapiens, UniProt Q14671 828-1176, C1007R;R1008Y;Q1011L). The gist of the method: as §1
For a further experiment, the target named is PUM1 PUF domain R7-QRK (Homo sapiens, UniProt Q14671 828-1176, S1079Q;N1080R;E1083K). The gist of the method:
as §1

Another experiment concerns the target PUM1 PUF domain R7-KRE (Homo sapiens, UniProt Q14671 828-1176, S1079K;N1080R). Summed up: as §1
The target of a further experiment is PUM1 PUF domain R3-IWK (Homo sapiens, UniProt Q14671 828-1176, C935I;R936W;Q939K). Summed up:
as §1

In a further experiment the target is PUM1 PUF domain R3-TVE (Homo sapiens, UniProt Q14671 828-1176, C935T;R936V;Q939E). The gist of the method: as §1
For a further experiment, the target named is PUM1 PUF domain R7-AVR (Homo sapiens, UniProt Q14671 828-1176, S1079A;N1080V;E1083R). The gist of the method: as §1

Take “GGCUAGAACUAGUGGAUCCCCCGGCGCCCGGCGGCUCGAGCCCGGGUAAGUGUAAAUAGUCUGCAUGCCGCCGGGCGCCAUGCCUGCAGGUCGACUCUAGAAAACAUG”: the binding signal with PUM1 PUF domain R8-FFR is 4.42 log2 enrichment (interaction score); with PUM1 PUF domain R6-AYR, 6.13 log2 enrichment (interaction score); in the experiment with PUM1 PUF domain R8-SYP, 4.16 log2 enrichment (interaction score); in the experiment with PUM1 PUF domain R6-FYL, 3.73 log2 enrichment (interaction score); with PUM1 PUF domain R8-LFR it was 4.31 log2 enrichment (interaction score); with PUM1 PUF domain R6-IYC, 3.57 log2 enrichment (interaction score). Besides, the binding signal was 5.94 log2 enrichment (interaction score) with PUM1 PUF domain R4-RVY, 4.01 log2 enrichment (interaction score) with PUM1 PUF domain R8-RWA, 1.74 log2 enrichment (interaction score) with PUM1 PUF domain R5-FRN and 3.64 log2 enrichment (interaction score) with PUM1 PUF domain R3-APS.
As for “GGCUAGAACUAGUGGAUCCCCCGGCGCCCGGCGGCUCGAGCCCGGGUAAGCGUAAAUAGUCUGCAUGCCGCCGGGCGCCAUGCCUGCAGGUCGACUCUAGAAAACAUG”, the binding signal was 4.67 log2 enrichment (interaction score) with PUM1 PUF domain R8-FFR, 4.59 log2 enrichment (interaction score) with PUM1 PUF domain R8-LFR, 4.94 log2 enrichment (interaction score) in the experiment with PUM1 PUF domain R8-RWA and 6.62 log2 enrichment (interaction score) with PUM1 PUF domain R8-KYR.
Take “GGCUAGAACUAGUGGAUCCCCCGGCGCCCGGCGGCUCGAGCCCGGGUAAGUGUGAAUAGUCUGCAUGCCGCCGGGCGCCAUGCCUGCAGGUCGACUCUAGAAAACAUG”: the values for the binding signal with PUM1 PUF domain R5-GTE and in the experiment with PUM1 PUF domain R5-RYL were 3.8 log2 enrichment (interaction score) and 3.39 log2 enrichment (interaction score), respectively.
As for “GGCUAGAACUAGUGGAUCCCCCGGCGCCCGGCGGCUCGAGCCCGGGUAAGUGCAAAUAGUCUGCAUGCCGCCGGGCGCCAUGCCUGCAGGUCGACUCUAGAAAACAUG”, the binding signal with PUM1 PUF domain R6-AYR is 3.72 log2 enrichment (interaction score).
Regarding “GGCUAGAACUAGUGGAUCCCCCGGCGCCCGGCGGCUCGAGCCCGGGUAAGUCUAAAUAGUCUGCAUGCCGCCGGGCGCCAUGCCUGCAGGUCGACUCUAGAAAACAUG”, the binding signal was 2.27 log2 enrichment (interaction score) with PUM1 PUF domain R7-QRK and 4.01 log2 enrichment (interaction score) with PUM1 PUF domain R7-KRE.
On to “GGCUAGAACUAGUGGAUCCCCCGGCGCCCGGCGGCUCGAGCCCGGGUAAGUAUAAAUAGUCUGCAUGCCGCCGGGCGCCAUGCCUGCAGGUCGACUCUAGAAAACAUG”, for which the binding signal in the experiment with PUM1 PUF domain R7-QRK is 3.05 log2 enrichment (interaction score).
Regarding “GGCUAGAACUAGUGGAUCCCCCGGCGCCCGGCGGCUCGAGCCCGGGUAAGUGUAAUUAGUCUGCAUGCCGCCGGGCGCCAUGCCUGCAGGUCGACUCUAGAAAACAUG”, in the experiment with PUM1 PUF domain R3-IWK, the binding signal is 3.81 log2 enrichment (interaction score).
Regarding “GGCUAGAACUAGUGGAUCCCCCGGCGCCCGGCGGCUCGAGCCCGGGUAAGUGUAAGUAGUCUGCAUGCCGCCGGGCGCCAUGCCUGCAGGUCGACUCUAGAAAACAUG”, the binding signal with PUM1 PUF domain R3-TVE is 6.09 log2 enrichment (interaction score).
For “GGCUAGAACUAGUGGAUCCCCCGGCGCCCGGCGGCUCGAGCCCGGGUAAGUUUAAAUAGUCUGCAUGCCGCCGGGCGCCAUGCCUGCAGGUCGACUCUAGAAAACAUG”, the binding signal in the experiment with PUM1 PUF domain R7-AVR is 3.46 log2 enrichment (interaction score); with PUM1 PUF domain R7-KRE, 3.62 log2 enrichment (interaction score).
Regarding “GGCUAGAACUAGUGGAUCCCCCGGCGCCCGGCGGCUCGAGCCCGGGUAAGUGUCAAUAGUCUGCAUGCCGCCGGGCGCCAUGCCUGCAGGUCGACUCUAGAAAACAUG”, the binding signal with PUM1 PUF domain R5-FRN is 2.94 log2 enrichment (interaction score); in the experiment with PUM1 PUF domain R5-RYL it was 2.69 log2 enrichment (interaction score).
